Experimental data taken from ChEMBL document CHEMBL3988442, “University of Dundee, Small-Polar-MMV Screening Library” (2021).
For some assays here: Entries with a potency or affinity are not part of this list.

What was measured:
Set-up in all cases: scale not given: direction of the effect not stated beside the values
[1] = biological target: Protein translocase subunit SecA (Escherichia coli (strain K12)) (UniProt P10408); assay: Assay to Identify E. coli SecA ATPase Inhibitors; assay type: functional; details: 30 µM
Chain of Protein translocase subunit SecA (Escherichia coli (strain K12)) (P10408 whole entry): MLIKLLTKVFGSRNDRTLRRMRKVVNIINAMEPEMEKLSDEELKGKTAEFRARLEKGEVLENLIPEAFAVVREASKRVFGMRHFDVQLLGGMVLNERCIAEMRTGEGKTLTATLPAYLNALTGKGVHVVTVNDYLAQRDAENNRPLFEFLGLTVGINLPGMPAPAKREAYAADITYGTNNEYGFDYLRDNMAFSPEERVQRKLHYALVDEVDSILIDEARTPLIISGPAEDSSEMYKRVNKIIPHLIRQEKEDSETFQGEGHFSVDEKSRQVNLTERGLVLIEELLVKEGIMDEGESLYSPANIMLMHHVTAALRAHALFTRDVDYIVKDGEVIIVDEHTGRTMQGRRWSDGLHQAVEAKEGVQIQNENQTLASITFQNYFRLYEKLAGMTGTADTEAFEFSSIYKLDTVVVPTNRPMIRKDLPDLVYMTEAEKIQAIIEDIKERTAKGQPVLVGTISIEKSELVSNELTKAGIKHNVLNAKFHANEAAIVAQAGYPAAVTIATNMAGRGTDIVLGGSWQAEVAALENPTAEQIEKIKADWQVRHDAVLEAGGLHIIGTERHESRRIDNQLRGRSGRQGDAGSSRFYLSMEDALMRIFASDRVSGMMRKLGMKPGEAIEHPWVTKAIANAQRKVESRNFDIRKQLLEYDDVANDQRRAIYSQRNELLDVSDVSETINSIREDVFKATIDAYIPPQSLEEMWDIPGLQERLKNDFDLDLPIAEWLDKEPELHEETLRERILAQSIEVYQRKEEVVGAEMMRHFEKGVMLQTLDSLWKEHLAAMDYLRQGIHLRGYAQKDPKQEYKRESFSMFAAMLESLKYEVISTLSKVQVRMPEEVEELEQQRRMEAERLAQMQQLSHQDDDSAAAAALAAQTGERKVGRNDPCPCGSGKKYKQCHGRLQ

[2] = biological target: T1, Ubiquitin-activating enzyme e1, putative (Leishmania donovani (strain BPK282A1)) (UniProt E9BSI1); assay: Leishmania donovani Ubiquitin Activating Enzyme (LdE1); assay type: functional; details: 30 µM
T1 sequence (whole entry): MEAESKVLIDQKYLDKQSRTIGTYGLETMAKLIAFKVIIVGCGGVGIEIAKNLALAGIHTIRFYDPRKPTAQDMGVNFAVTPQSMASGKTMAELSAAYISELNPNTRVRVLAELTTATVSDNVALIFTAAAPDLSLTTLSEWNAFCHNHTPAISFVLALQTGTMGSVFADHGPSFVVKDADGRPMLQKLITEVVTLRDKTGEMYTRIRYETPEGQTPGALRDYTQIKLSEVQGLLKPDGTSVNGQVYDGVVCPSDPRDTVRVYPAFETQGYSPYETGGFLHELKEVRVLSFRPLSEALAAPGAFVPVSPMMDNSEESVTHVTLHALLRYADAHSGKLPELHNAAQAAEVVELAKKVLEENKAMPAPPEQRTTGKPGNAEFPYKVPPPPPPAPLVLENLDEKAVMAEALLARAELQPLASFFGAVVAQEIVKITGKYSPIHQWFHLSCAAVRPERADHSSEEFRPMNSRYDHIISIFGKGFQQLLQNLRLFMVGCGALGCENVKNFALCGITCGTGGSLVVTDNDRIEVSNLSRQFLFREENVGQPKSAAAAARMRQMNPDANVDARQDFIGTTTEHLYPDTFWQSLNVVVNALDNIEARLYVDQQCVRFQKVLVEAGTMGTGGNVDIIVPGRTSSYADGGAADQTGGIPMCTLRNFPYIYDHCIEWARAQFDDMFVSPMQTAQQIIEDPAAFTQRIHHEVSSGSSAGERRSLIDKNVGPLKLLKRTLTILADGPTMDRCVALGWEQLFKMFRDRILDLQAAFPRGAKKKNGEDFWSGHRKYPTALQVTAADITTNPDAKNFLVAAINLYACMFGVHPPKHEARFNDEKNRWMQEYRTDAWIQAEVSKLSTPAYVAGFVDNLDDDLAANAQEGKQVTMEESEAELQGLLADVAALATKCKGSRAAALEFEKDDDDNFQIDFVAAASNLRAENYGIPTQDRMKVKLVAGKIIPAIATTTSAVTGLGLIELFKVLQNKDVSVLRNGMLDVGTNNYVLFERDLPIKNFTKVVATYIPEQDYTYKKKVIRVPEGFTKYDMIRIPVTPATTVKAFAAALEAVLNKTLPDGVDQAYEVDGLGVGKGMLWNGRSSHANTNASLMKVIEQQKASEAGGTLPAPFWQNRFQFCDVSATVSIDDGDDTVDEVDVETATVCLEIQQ

[3] = biological target: AMP-activated protein kinase, AMPK (Homo sapiens) (UniProt P54646+O43741+P54619+Q9UGJ0+Q9Y478+Q13131+Q9UGI9); assay: AMP-dependent Kinase enzyme assay. An in vitro enzyme assay that detects ADP turnover that is directly proportional to AMPK activity. This uses naive AMPK that is activated during the assay with MK-8722; assay type: functional; details: 30 µM
[4] = biological target: Sialic acid-binding Ig-like lectin 9 (Homo sapiens) (UniProt Q9Y336); assay: Hs-Siglec9 ALPHAscreen SOP 20170721; details: 10 µM
Chain of Sialic acid-binding Ig-like lectin 9 (Homo sapiens) (Q9Y336 whole entry): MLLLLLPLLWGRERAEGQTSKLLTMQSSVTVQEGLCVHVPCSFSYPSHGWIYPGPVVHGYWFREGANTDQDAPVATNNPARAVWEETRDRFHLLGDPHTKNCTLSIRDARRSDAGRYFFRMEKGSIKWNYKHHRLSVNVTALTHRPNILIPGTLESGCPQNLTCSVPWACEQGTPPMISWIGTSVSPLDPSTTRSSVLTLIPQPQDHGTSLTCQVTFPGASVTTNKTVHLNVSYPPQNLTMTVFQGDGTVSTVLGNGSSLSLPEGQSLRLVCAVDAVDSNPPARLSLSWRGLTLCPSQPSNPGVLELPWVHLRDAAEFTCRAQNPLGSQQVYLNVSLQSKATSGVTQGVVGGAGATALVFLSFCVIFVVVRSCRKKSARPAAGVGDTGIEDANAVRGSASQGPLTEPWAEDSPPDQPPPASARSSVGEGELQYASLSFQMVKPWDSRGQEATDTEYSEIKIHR

Trypanosoma cruzi = assay: Trypanosoma cruzi phosphomannomutase and mannose-1-phosphate guanylyltransferase assay; assay type: functional; details: 10 µM
[5] = biological target: T2, Arginase-2, mitochondrial (Homo sapiens) (UniProt P78540); assay: in vitro enzyme assay to detect the production of urea directly proportional to the activity of Arginase II; assay type: functional; details: 33.3 µM; note: in the data most compounds retested in dose-response had high values
T2 sequence (whole entry): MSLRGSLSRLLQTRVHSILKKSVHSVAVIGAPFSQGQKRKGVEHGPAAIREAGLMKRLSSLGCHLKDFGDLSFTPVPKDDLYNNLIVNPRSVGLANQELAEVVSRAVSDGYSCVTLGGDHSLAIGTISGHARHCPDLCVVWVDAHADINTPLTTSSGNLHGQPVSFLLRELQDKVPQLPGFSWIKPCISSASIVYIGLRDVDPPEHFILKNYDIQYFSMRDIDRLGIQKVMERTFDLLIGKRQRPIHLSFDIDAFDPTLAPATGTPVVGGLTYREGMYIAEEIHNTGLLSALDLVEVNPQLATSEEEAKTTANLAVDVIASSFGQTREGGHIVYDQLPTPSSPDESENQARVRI

[6] = biological target: T3, Proteasome subunit beta (Trypanosoma cruzi) (UniProt O96673); assay: Trypanosoma cruzi proteasome chymotrypsin-like activity (TcProtChymo) assay.; note: in the data most compounds retested in dose-response had high values; assay type: functional; details: 9.37 µM
T3 sequence (whole entry): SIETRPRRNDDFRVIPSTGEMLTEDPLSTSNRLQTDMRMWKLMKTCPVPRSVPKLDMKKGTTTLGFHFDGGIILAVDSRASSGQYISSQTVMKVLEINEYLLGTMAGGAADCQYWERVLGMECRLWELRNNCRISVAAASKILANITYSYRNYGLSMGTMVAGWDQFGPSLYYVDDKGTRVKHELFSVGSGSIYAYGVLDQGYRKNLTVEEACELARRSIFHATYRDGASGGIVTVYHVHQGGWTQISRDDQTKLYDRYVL

Homo sapiens = species: Homo sapiens; assay: To identify inhibition of the IFN signalling (Jak-Stat) pathway via expression of an eGFP reporter gene under the control of an IFN-stimulated response element (ISRE) containing MxA promoter.; assay type: functional; details: 30 µM
[7] = biological target: T4, Tyrosyl-tRNA synthetase, putative (Trypanosoma cruzi (strain CL Brener)) (UniProt Q4DSP6); assay: Trypanosoma cruzi tyrosyl tRNA synthetase (TcYRS) _High Tyrosine SOP; assay type: functional; details: 30 µM; note: in the data most compounds retested in dose-response had high values
T4 sequence (whole entry): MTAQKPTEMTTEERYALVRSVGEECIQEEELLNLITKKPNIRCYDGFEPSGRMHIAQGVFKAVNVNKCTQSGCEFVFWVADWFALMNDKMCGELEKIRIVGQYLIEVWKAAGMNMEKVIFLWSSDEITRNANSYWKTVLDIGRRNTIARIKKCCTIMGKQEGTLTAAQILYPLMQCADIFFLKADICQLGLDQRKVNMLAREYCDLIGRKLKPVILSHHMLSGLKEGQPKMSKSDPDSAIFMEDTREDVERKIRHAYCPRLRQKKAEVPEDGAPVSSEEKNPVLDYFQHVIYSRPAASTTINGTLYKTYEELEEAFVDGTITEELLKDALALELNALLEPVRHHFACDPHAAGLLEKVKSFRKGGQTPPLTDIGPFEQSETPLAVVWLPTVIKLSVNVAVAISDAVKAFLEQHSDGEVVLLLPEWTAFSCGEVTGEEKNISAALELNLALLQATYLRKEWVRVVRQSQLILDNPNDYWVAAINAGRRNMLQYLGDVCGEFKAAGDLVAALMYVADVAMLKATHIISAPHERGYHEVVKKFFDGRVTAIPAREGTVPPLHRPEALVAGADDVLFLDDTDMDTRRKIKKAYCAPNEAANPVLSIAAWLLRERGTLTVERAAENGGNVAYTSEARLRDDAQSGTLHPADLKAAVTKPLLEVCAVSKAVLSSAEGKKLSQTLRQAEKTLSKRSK

[8] = biological target: T4, Tyrosyl-tRNA synthetase, putative (Trypanosoma cruzi (strain CL Brener)); assay: Trypanosoma cruzi tyrosyl tRNA synthetase (TcYRS) SOP; assay type: functional; details: 30 µM
[9] = biological target: Chromo domain-containing protein 1 (Saccharomyces cerevisiae (strain ATCC 204508 / S288c) (Baker's yeast)) (UniProt P32657); assay: ScCHD-1 Enzyme Inhibition Assay; assay type: functional; details: 30 µM; note: in the data most compounds retested in dose-response had high values
Chain of Chromo domain-containing protein 1 (Saccharomyces cerevisiae (strain ATCC 204508 / S288c) (Baker's yeast)) (P32657 whole entry, the tested form may be a part): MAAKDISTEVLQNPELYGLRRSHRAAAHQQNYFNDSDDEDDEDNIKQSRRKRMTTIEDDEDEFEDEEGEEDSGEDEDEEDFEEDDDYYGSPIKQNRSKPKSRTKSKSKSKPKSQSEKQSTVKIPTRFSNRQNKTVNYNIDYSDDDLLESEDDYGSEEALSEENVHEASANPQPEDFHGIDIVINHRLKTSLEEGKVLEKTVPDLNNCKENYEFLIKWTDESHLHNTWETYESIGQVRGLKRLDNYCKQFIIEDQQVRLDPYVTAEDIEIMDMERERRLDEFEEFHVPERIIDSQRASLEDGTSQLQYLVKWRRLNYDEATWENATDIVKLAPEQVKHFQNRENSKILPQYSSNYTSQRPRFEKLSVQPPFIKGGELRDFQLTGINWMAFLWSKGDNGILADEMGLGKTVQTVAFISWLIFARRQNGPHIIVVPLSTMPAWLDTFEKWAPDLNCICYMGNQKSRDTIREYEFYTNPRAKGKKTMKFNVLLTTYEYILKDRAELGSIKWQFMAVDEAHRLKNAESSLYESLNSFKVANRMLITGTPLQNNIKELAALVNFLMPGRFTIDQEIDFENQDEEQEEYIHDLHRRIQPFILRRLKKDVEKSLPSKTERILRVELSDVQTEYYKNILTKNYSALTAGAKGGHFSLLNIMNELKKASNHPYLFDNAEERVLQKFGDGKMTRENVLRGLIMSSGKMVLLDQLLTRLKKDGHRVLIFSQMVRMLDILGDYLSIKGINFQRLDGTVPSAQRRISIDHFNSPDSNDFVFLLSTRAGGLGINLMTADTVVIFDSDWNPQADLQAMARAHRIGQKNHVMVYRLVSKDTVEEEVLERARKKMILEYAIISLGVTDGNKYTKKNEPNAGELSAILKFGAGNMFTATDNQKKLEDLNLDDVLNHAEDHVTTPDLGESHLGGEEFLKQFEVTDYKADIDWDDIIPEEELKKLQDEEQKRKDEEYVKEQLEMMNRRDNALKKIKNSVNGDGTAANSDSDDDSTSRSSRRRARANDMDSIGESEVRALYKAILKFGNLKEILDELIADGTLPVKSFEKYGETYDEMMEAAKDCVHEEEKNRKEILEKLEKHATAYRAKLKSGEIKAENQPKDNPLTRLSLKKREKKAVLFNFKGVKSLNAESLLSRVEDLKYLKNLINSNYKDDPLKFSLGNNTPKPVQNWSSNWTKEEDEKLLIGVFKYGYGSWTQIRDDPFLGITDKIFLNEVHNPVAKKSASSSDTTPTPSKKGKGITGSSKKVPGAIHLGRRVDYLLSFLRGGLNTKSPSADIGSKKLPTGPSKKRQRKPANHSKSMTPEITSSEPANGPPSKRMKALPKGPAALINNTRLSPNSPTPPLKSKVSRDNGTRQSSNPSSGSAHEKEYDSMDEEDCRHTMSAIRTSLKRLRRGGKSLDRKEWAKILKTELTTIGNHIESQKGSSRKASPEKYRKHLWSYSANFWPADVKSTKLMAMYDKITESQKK

| SMILES | Percent Effect [1] [%] | Percent Effect [2] [%] | Percent Effect [3] [%] | Percent Effect [4] [%] | Percent Effect (Trypanosoma cruzi) [%] | Percent Effect [5] [%] | Percent Effect [6] [%] | Percent Effect (Homo sapiens) [%] | Percent Effect [7] [%] | Percent Effect [8] [%] | Percent Effect [9] [%] |
| --- | --- | --- | --- | --- | --- | --- | --- | --- | --- | --- | --- |
| Cn1cc(C2CCCN2Cc2csc(C(C)(C)C)n2)cn1 (configuration not stated) | -8.01 | 12.7 | -5.07 | 14.2 | 6.33 | -5.32 | 4.01 | -16.1 | 8.37 | 16.5 | -9.19 |
| CCO[C@@H]1CC[C@H]2[C@H]1OCCN2C(=O)C1CCOCC1 | -5.85 | 21.6 | -7.07 | 5.16 | 3.32 | 3.33 | 18.2 | 2.97 | 10.9 | 1.22 | -4.28 |
| Cc1ccc(CS(=O)(=O)N2CC[C@H]3[C@H]2CCN3C)cc1 | 1.22 | 13.7 | -1.19 | 9.36 | 6.35 | -0.399 | 14.5 | -5.72 | 6.25 | 16.1 | -5.83 |
| CCCS(=O)(=O)N1CCOCC2(CCN(c3ccccn3)C2)C1 (configuration not stated) | -1.74 | 1.33 | -1.28 | 4.69 | -6.88 | 1.58 | 3.88 | 3.94 | -3.17 | 5.13 | -4.27 |
| CCC(C)(NCC(=O)Nc1nc(C)cs1)c1nc(C)cs1 (configuration not stated) | 0.0522 | 10.8 | -10.8 | -1.43 | -3.62 | -2.73 | 7.47 | 21 | 7.53 | 13.6 | -3.58 |
| COCCOc1ccccc1CNCc1c(C)nn(C)c1N(C)C | -4.61 | 8.11 | -17.4 | -0.683 | -2.92 | -0.802 | 1.26 | -12 | 5.42 | 11.1 | -4.5 |
| CNC(=O)C(NC(=O)c1nccn2ccnc12)c1ccc(F)c(F)c1 (configuration not stated) | -5.39 | 13.5 | -2.95 | 5.66 | 5.27 | 16.2 | 19 | -10.6 | 5.94 | 15.8 | 23.6 |
| COCCO[C@H]1CCN(Cc2cccs2)[C@H]1Cc1cccnc1 | -3.38 | 0 | -12.3 | 20.5 | 6.35 | -1.24 | 11.6 | 0.814 | 3.23 | 6.17 | -1.24 |
| CCc1nccn1C1CCCN(C(=O)c2ccc3[nH]cnc3c2)C1 (configuration not stated) | -7.22 | 2.63 | 2.64 | 2.2 | 5.36 | 1.18 | 9.3 | 7.56 | 8.51 | 10.4 | -0.611 |
| CCCNC(=O)c1c(-n2cnnn2)sc2c1CCC2 | -1.2 | 7.89 | 4.3 | 2.22 | -9.45 | 3.55 | 9.3 | 2.78 | 5.32 | 0 | -5.31 |
| CCS(=O)(=O)N1CC[C@]2(C[C@@H](OCC3CC3)CO2)C1 | -5.7 | 5.41 | -4.19 | 27.4 | 6.94 | -1.74 | 13.3 | 1.36 | 8.6 | 13.6 | -6.86 |
| CN(C)C(CNS(=O)(=O)c1ccc(F)cc1F)c1cccn1C (configuration not stated) | -6.84 | 8.22 | 2.21 | -1 | -4.9 | 2.73 | 10.8 | 13.6 | 4.3 | 12.5 | -4.19 |
| Cc1ccc(NC(C)C(=O)NCc2cccs2)cc1C (configuration not stated) | -1.89 | 16.4 | 6.74 | 8.58 | 0.196 | -4.54 | 17.8 | 21.3 | -1.07 | 20 | -5.22 |
| CC(C)CN1C(=O)c2ccc(C(=O)NCCc3c[nH]cn3)cc2C1=O | -1.59 | -1.33 | 14.6 | 3.62 | -7.07 | -9.68 | 8.87 | -4.06 | 5.29 | 5.13 | -5.85 |
| c1ccc(CC2CCN(Cc3ccnc(-c4cccnc4)n3)CC2)cc1 | 0.966 | -4.05 | 9.39 | 1.78 | 0.198 | 1.16 | -1.56 | 18.1 | 4.3 | 6.49 | 7.16 |
| COCCN1CCC(NCc2ccc(C#N)cc2)C1 (configuration not stated) | -8.38 | 0 | -5.29 | 8.39 | 9.55 | 4.98 | 1.86 | 2.29 | 8.74 | 21.9 | -10.6 |
| Cc1cc(F)ccc1CN1CCC(O)(CN2CCCCC2)C1 (configuration not stated) | -6.21 | 5.33 | -7.83 | 3.56 | -1.46 | -1.04 | 19.2 | -1.85 | 4.92 | 8.64 | -4.93 |
| Cc1cccc(CN2CC3(CCNCC3)OCC2=O)n1 | -6.42 | 2.7 | 2.52 | -3.05 | 1.37 | -0.833 | 2.11 | 2.26 | 4.95 | 11 | -6.46 |
| CC(Cn1cccn1)NCc1nc(-c2cccc(Cl)c2)no1 (configuration not stated) | -2.57 | -2.63 | 1.2 | 3.09 | 4.76 | 0 | 5.33 | 11.7 | 3.45 | 11.1 | 2.72 |
| Cc1cc(CN2CCN(C(=O)c3sccc3C3CC3)CC2)on1 | -1.18 | 10.4 | 2.54 | -6.72 | -7.35 | 1.05 | 9.62 | 18.1 | 4.76 | 18.8 | -15.4 |
| Cn1cnc(S(=O)(=O)N2CCCC2)c1Cl | -1.75 | 4.17 | -5.49 | -0.277 | 1.46 | 13.2 | 15.4 | -29.7 | 3.16 | 10.3 | -2.89 |
| Cc1noc(CN(Cc2ccc3c(c2)OCO3)C2CCCC2)n1 | -1.22 | 10.8 | -9.58 | 6.53 | -1.04 | -12 | 6.67 | 29.7 | 3.45 | 3.7 | -9.8 |
